Compound activity deposited in PubChem by National Center for Advancing Translational Sciences (NCATS).
Compounds with a hit are over-represented: about 6% of the library has one in this group of screens.
D1 potentiator = enhances dopamine response at the human D1 receptor. P21728. HEK293 TREx D1 cells, calcium flux, dopamine EC20 potentiation. potentiation, % at 10 µM. hit rate 0.036% among 360,000; in the data active = potentiation above about 30%; also: 0% is about no effect
Target sequence (P21728 whole entry, looked up): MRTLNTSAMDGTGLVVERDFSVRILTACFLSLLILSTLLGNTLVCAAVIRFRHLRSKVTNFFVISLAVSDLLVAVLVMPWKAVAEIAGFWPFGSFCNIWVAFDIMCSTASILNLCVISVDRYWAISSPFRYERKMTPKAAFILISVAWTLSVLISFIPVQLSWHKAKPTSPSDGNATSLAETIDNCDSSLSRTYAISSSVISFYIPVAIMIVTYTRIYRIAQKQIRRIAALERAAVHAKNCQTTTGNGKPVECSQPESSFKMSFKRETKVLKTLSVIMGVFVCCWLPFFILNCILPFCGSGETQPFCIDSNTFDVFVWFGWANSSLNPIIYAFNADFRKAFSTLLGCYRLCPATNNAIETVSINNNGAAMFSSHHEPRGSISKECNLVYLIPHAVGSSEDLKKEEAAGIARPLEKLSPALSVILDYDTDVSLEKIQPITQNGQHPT
DRD3 antagonist = D3 dopamine receptor (human) antagonism. P35462. D3R cells, DiscoveRx beta-arrestin luminescence, antagonist mode; stronger effect = lower value. max response, negative = inhibition, %. hit rate 2.5% among 360,000; in the data active = max response below about -50%; also: % is scaled to controls: 0 for no effect and ±100 for the full control effect
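Cells plated overnight at 1500 cells/well, then exposed to library compounds with dopamine controls for 90 minutes at 37 degrees C. DiscoveRx reagent added for 30–60 minutes at room temperature; luminescence read, quantitative HTS format.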
D3 ag = activates the human D3 dopamine receptor | P35462 | D3R DiscoveRx beta-arrestin cells, luminescence, 90 min | max activation, % | hit rate 0.58% among 410,000; in the data active = max activation above about 30%; also: 0% is about no effect
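Agonist-mode cell screen: cells plated at 1500/well and incubated overnight at 37 °C, then exposed to library compounds for 90 min at 37 °C. Detection reagent was added for 30–60 min at room temperature, and luminescence was read.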
D1 agonist = activates the human D1 dopamine receptor; HEK293 T-REx D1 cells, calcium flux, agonist mode; activation, % at 2 µM; hit rate 1% among 360,000; in the data active = activation above about 30%; also: 0% is about no effect
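Agonism was scored from calcium flux recorded over 180 s (1 read/s) after pintool compound addition, following a 10-cycle baseline. Cells were inducible force-coupled HEK293 TREx D1, plated overnight at 30 C and loaded with no-wash calcium dye.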
D1 antag = blocks dopamine activation of the human D1 receptor. HEK293 TREx D1 cells, calcium flux, dopamine EC80; stronger effect = lower value. activity change, negative = inhibition, % at 10 µM. hit rate 3.2% among 360,000; in the data active = activity change below about -30%; also: % is scaled to controls: 0 for no effect and ±100 for the full control effect
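Kinetic fluorescence of a calcium dye serves as the read-out. D1-expressing Hek293 Trex cells, induced overnight at 30 C, are exposed to compound for 180 s before an EC80 dopamine addition, then read 180 s further.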
Starred values were filed as active, the others as inactive; . = no result shown; ! = not active in a repeat.

SMILES	D1 potentiator	DRD3 antagonist	D3 ag	D1 agonist	D1 antag
CCCCn1c(N)c(N(CC(C)C)C(=O)CC2CCCC2)c(=O)[nH]c1=O	-1	11	5	1	-15
CNCC(O)CN(c1ccccc1)c1ccccc1 (stereo not drawn)	-6	-22	-7	9	-10
c1ccc2c(c1)OCCOCCOCCOCCOCCOc1ccccc1OCCOCCOCCO2	-3	1	1	22	-36*
CC1=CC(C)[C@H](/C=N/n2c(=O)[nH]c3c([nH]c4ccc(Br)cc43)c2=O)C(C)C1 (stereo partly drawn)	-2	-67*	4	1	2
O=C(C[n+]1ccccc1)N/N=C/c1cc(Br)cc(Br)c1O	-1	-165*	-45	4	-2
CS(=O)(=O)c1ccc(C(=O)OCc2nnc(-c3ccccc3)o2)cc1[N+](=O)[O-]	-12	-60*	-15	0	-24
CC(=O)c1ccc(N2CCN(S(=O)(=O)c3ccc(-c4cc(C)no4)s3)CC2)cc1	-8	14	2	9	-22
COc1ccc(CN2CCN(c3ncccn3)CC2)c(C)c1C	5	-20	71*	-3	7
CS(=O)(=O)c1ccc(S(=O)CC(=O)Oc2ccc(Cl)cc2)c([N+](=O)[O-])c1 (stereo not drawn)	6	-102*	-16	8	21
CC(C)CCN1C(=O)c2ccccc2CC1(C)C(=O)NC1CCCCC1 (stereo not drawn)	-4	.	-4	-1	-4
Cc1ccc(C(=O)/C=C/c2cc(Br)cc(Br)c2O)o1	-3	0	-6	43*	-5
Cc1ccc(S(=O)(=O)c2nc(-c3ccccc3Cl)oc2N2CCCCCC2)cc1	-3	.	-8	11	23
CC(C)(C)NC(=O)NC(=O)CSc1ncccn1	-8	-4	1	4	-35*
COc1cccc(-c2nc(CSCC(=O)NCCc3ccc(Cl)cc3)c(C)o2)c1	4	.	1	48*	-36*
CNc1nc(-c2ccc([N+](=O)[O-])cc2)cs1	-7	18	-13	2	-5
CCC(C)(C)c1ccc(OCCCC[n+]2cccc(C)c2)c(C(C)(C)CC)c1	-7	-2	-6	169*	-15
O=C(CN1C2CCCC1CC(NC(=O)C1CCCCC1)C2)NCc1ccc(F)cc1 (stereo not drawn)	-6	2	-2	1	8
Cc1ccc(S(=O)(=O)N2CCOCC2)cc1NC(=O)CNCc1ccccc1Cl	-5	-15	35*	8	5
Brc1ccc(-c2nc(N3CCN(c4ccccc4)CC3)c3ccccc3n2)cc1	-2	.	-8	-3	-19
CC(C)(CN1CCN(Cc2ccccc2)CC1)NS(=O)(=O)c1ccc(Cl)cc1	5	-61*	-18	10	-22
COc1ccc(CNC(=O)COCc2cc(-c3cccs3)on2)cc1	4	.	1	-1	-3
COc1ccc(N2CCN(C(=O)Cn3c(=O)[nH]c4ccccc4c3=O)CC2)cc1	-2	.	.	3	6
COc1cccc(Nc2nc3ccccc3nc2NS(=O)(=O)c2cccs2)c1	-6	-23	-6	16	-32*
Cc1n[nH]c(C)c1S(=O)(=O)N(CC(=O)NC(C)c1ccccc1)c1ccc(C(C)C)cc1 (stereo not drawn)	4	.	4	2	0
COc1ccsc1NC(=O)OCc1ccc(Cl)cc1	5	5	0	1	-6
SMILES	D1 potentiator	DRD3 antagonist	D3 ag	D1 agonist	D1 antag
COc1ccccc1N(C)S(=O)(=O)c1ccc(Cl)c(C(=O)NNC(=O)c2ccccc2O)c1	0	12	18	0	8
CCOC(=O)c1oc2ccccc2c1CN1CCN(c2ccccc2)CC1	-2	-77*	-4	1	4
Cc1cccc(NC(=O)CN2CCN(C(=O)c3oc4c(Cl)cccc4c3C)CC2)c1C	6	-6	-13	0	17
Nc1ccc(-c2nc3ncccc3o2)cc1	-6	3	5	-1	-34*
CCCNC(=O)C1CCN(c2nc(C)cc(C)n2)CC1	2	18	0	-1	-14
OC[C@@H]1CN(Cc2ccc(-c3ccccc3)cc2)C[C@H](n2cnc3c(NC4CCC4)ncnc32)O1	.	25	3	.	.
CCCC(=O)N(c1ccc2oc3c(c2c1)CCCC3)S(=O)(=O)c1ccc(CC)cc1	-1	.	0	3	-9
O=C(Nc1ccccc1)Nc1ccc(Br)c(Cl)c1	-8	2	3	26	-31*
